Reference: PubChem BioAssay (NCI)
Compounds without any hit were thinned out: in the full panel of roughly 79,000, 15% have a hit. Rule as the data show it: active = growth inhibition above about 70%; inactive = the rest.

Experiments:
[1] = NCI Yeast Anticancer Drug Screen. Data for the rad50 strain (AID 155);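 also: 0% = growth of vehicle-only cultures of the same strain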; details: S. cerevisiae rad50 strain growth inhibition; at 50.0 µM; hits give high values
In short: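 Yeast carrying a defined DNA repair defect were exposed to test compounds, and growth was compared with vehicle-treated controls to give percent inhibition.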

[2] = NCI Yeast Anticancer Drug Screen. Data for the mec2-1 strain (AID 157); details: S. cerevisiae mec2-1 strain, at 50.0 µM, hits give high values
In short: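 Using mec2-1 yeast: add compound, measure growth, express inhibition versus vehicle-treated cultures.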

[3] = NCI Yeast Anticancer Drug Screen. Data for the sgs1 mgt1 strain (AID 161);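 also: 0% = growth of cultures given vehicle only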; details: S. cerevisiae sgs1 mgt1 strain, at 50.0 µM, hits give high values
In short: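 This yeast growth screen uses a strain with defined DNA-repair lesions; compound-treated growth is compared with vehicle-treated growth.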

[4] = NCI Yeast Anticancer Drug Screen. Data for the cln2 rad14 strain (AID 165);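 also: 0% = growth equal to vehicle treated cultures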; details: S. cerevisiae cln2 rad14 strain, at 50.0 µM, hits give high values
In short: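 Yeast strain cln2 rad14, bearing defects in cell cycle control and DNA repair, serves as the test system; values reflect growth inhibition compared with vehicle.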

[5] = NCI Yeast Anticancer Drug Screen. Data for the bub3 strain (AID 167); details: S. cerevisiae bub3 mutant strain, at 50.0 µM, hits give high values
In short: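 Compounds were applied to a genetically altered yeast strain carrying a cell-cycle control defect. Growth inhibition was scored against vehicle-treated controls.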

[6] = NCI Yeast Anticancer Drug Screen. Data for the mlh1 rad18 strain (AID 175); details: S. cerevisiae mlh1 rad18 strain growth inhibition; at 50.0 µM; hits give high values
In short: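 Steps: expose repair-defective yeast to compound; measure growth; express inhibition against vehicle-treated controls.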

Measured: growth inhibition

COC(=O)C(=O)C(C(=O)C(=O)Nc1ccccc1OC)c1nc2ccc([N+](=O)[O-])cc2[nH]c1=O (configuration not stated)
inactive: [1] 16.4% | [2] 19.4% | [3] 10.9% | [4] -19.6% | [5] 36.1% | [6] 21.6%

COc1cc2c(c3c1c(=O)c1ccccc1n3C)C=C([N+](=O)[O-])C(C)(C)O2
inactive: [1] 1.4% | [2] -32.8% | [3] 16.6% | [4] 6.95% | [5] -39.5% | [6] -25.3%

CC1=C2NCN(C)N=C2C(C#N)(C#N)C1(C#N)C#N
inactive: [1] 24% | [2] 35.4% | [3] -15.3% | [4] 2.25% | [5] -12.2% | [6] -13.1%

C[N+](C)(CCNC(=O)c1cccc2cc3ccccc3nc12)Cc1ccc([N+](=O)[O-])s1
inactive: [1] -13.4% | [2] -37.2% | [3] -12.7% | [4] 4.1% | [5] -40% | [6] -36.7%

N#Cc1nc(-c2cccc(-c3nc(C#N)c(N)o3)n2)oc1N
inactive: [1] 2.7% | [2] 13.7% | [3] -18.1% | [4] 7.9% | [5] -11.8% | [6] -58.6%

C=C(CCC(C(=O)O)C1CCC2(C)C3=C(CCC12C)C1(C)CCC(O)C(C)(C)C1CC3)C(C)C (configuration not stated)
inactive: [1] -4% | [2] -29.5% | [3] -0.75% | [4] 2.15% | [5] -23.6% | [6] -8.25%

N#C/C=C1\C=CC(O)C(O)C1OC1OC(CO)C(O)C(O)C1O (configuration not stated)
inactive: [1] 21.6% | [2] 7.3% | [3] 37.9% | [4] 27.6% | [5] 12.9% | [6] -62.7%

Cc1coc2c1C(OC(=O)C(C)C)C1(C)C(C)CCC(O)C1C2=O (configuration not stated)
inactive: [1] 9.2% | [2] -6.4% | [3] 31.5% | [4] 10.7% | [5] -1.3% | [6] -37.1%

COC(=O)C(=O)C(C(=O)C(=O)Nc1ccc(Cl)c(Cl)c1)c1nc2ccc(C(=O)c3ccccc3)cc2[nH]c1=O (configuration not stated)
inactive: [1] 6.8% | [2] -9.65% | [3] -15.1% | [4] 5.95% | [5] -3.05% | [6] 4.95%

CC(=N/N=C/c1ccccn1)/C(C)=N/N=C(C)/C(C)=N/N=C(C)/C(C)=N/N=C(C)/C(C)=N\N=C\c1ccccn1
inactive: [1] 24.1% | [2] 21.9% | [3] 4.05% | [4] 16.7% | [5] 8.15% | [6] -21.6%

COc1ccc2c(C)cc(N/N=C/c3ccc(C)s3)nc2c1
inactive: [1] -23.4% | [2] -26.5% | [3] -19.4% | [4] 9.05% | [5] -39.1% | [6] -12.1%

CCCCCCCCOC(=O)C12Oc3ccc(-c4ccc5c(c4O)C(O)=C4C(=O)CC(C)C(O)C4(C(=O)OCCCCCCCC)O5)c(O)c3C(O)=C1C(=O)CC(C)C2O (configuration not stated)
inactive: [1] 16.4% | [2] 2.95% | [3] 11.4% | [4] 7.6% | [5] 33.6% | [6] -54.6%

CC1(C)Oc2ccc3c(=O)cc(-c4ccc(F)cc4)oc3c2C1C(=O)O (configuration not stated)
inactive: [1] -2.3% | [2] -16.6% | [3] -12.2% | [4] -9.1% | [5] 8.1% | [6] -28.8%

O=C(O)COc1cc(-c2ccccc2F)nc2cc3c(cc12)OCO3
inactive: [1] 34.1% | [2] 22.5% | [3] 15.9% | [4] 7.9% | [5] -3.15% | [6] -18.1%

CC(=O)C1=C(C)N2C(=NC3=C(CCc4ccccc43)C2c2cccc(Br)c2)S1 (configuration not stated)
inactive: [1] 12.4% | [2] -27.4% | [3] -19.4% | [4] 3.2% | [5] -7.5% | [6] -20.5%

CC1(C)S[C@H](CN)N[C@H]1C(=O)OC(c1ccccc1)c1ccccc1
inactive: [1] -4.3% | [2] -13.4% | [3] 5.25% | [4] -1% | [5] -11.2% | [6] -31.9%

C=CCn1c2c(c3ccccc3c1=O)C(=O)c1ccccc1-2
inactive: [1] 43.9% | [2] -6.5% | [3] 1.7% | [4] 30.9% | [5] -8.5% | [6] -49.9%
